Only some compounds are listed: those with a hit (about 27% of all), similar ones and a draw of the others.
sEH act = soluble epoxide hydrolase (human) activation; P34913; purified human sEH enzymatic activity, activator screen; activation, % at 2 µM; 91,000 tested, 0.04% active; in the data active means activation above about 37%
sEH inhibitor = blocks human soluble epoxide hydrolase activity; inhibition, % at 2 µM; recombinant human sEH enzymatic activity assay; 91,000 tested, 0.34% active; AID 707; P34913; in the data active means inhibition above about 80%
CYP2C9 inh = human CYP2C9 inhibition. P11712. CYP2C9 Supersomes, luciferin-H conversion, luminescence. inhibition, % at 5 µM. 96,000 tested, 20% active. AID 777;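 active means blocking of liver enzyme CYP2C9 beyond about 50% at 5 µM, limit read from the data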
CYP2C19 inhib = blocks human cytochrome P450 2C19. P33261. CYP2C19 Supersomes, luciferin-H EGE luminescence, 30 min. inhibition, % at 5 µM. 96,000 tested, 21% active. AID 778;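 active means CYP2C19 inhibition above a set limit at 5 µM in the primary screen, cut at about 50% in these data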
Target sequence (P33261 whole entry, looked up): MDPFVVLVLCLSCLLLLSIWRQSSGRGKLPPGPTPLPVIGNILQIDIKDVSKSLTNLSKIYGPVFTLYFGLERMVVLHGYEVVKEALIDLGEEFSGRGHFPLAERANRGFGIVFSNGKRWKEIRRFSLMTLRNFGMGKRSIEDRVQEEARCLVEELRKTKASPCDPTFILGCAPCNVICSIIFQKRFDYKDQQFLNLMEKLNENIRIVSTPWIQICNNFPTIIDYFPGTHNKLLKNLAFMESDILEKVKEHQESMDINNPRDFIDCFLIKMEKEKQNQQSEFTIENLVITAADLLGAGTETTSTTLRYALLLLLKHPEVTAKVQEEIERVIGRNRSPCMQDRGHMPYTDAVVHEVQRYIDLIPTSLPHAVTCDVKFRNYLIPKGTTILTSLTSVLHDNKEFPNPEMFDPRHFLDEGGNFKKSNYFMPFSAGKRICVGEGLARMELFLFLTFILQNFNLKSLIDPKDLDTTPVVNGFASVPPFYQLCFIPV
CYP2C9 act = activators of human CYP2C9. P11712. recombinant CYP2C9, luciferin-H conversion, luminescence; hits give high values; factor 1 = untreated enzyme, 0 = blocked. activation factor at 5 µM. 96,000 tested, 1.4% active;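 active means activation factor of 2 or more for CYP2C9 at a 5 µM dose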
CYP2C19 act = increases human CYP2C19 enzyme activity; 96,000 tested, under 10 active; AID 1025; recombinant CYP2C19, luciferin-H EGE luminescence; hits give high values; 0 = fully inhibited enzyme, 1 = untreated enzyme; activation factor at 5 µM;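 active means activation factor of at least 2 at 5 µM in the primary screen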
Hits are given with their value; 0 = inactive; - = not tested or not shown.

SMILES | sEH act | sEH inhibitor | CYP2C9 inh | CYP2C19 inhib | CYP2C9 act | CYP2C19 act
CC1CCN(C(=O)CSc2nc3ccccc3[nH]2)CC1 | - | - | 0 | 74 | 0 | 0
CCN(CC)S(=O)(=O)c1ccc(F)cc1 | 0 | 0 | - | - | - | -
CCC(=O)Nc1ccc(C(=O)c2ccccc2)cc1 | 0 | 0 | 0 | 0 | 2 | 0
CC1(C)CC(=O)c2c(-c3cccs3)n[nH]c2C1 | 0 | 0 | 51.7 | 79.0 | 0 | 0
O=S(=O)(NCc1ccccn1)c1cccc2nsnc12 | 0 | 0 | 0 | 0 | 0 | 0
CCOC(=O)C1=C(C)NC(SCC(=O)O)=C(C#N)C1c1ccco1 (stereo not drawn) | 0 | 0 | 0 | 0 | 0 | 0
COC(=O)c1c(NC(=O)CSc2nnnn2-c2ccccc2)sc2c1CCCC2 | 0 | 0 | 71.5 | 0 | 0 | 0
CCOC(=O)NC(Nc1nnc(SCC)s1)(C(F)(F)F)C(F)(F)F | 0 | 0 | 0 | 0 | 0 | 0
O=C1c2ccccc2NC(c2cccc(F)c2)N1Cc1ccco1 (stereo not drawn) | 0 | 0 | 95.6 | 91.8 | 0 | 0
CC(NS(=O)(=O)c1ccccc1)C(c1cccs1)N1CCN(C)CC1 (stereo not drawn) | 0 | 0 | 0 | 63.4 | 0 | 0
Cc1ccc2cc(CCNC(=O)C(C)C)c(=O)[nH]c2c1C | 0 | 0 | 0 | 0 | 0 | 0
C=CCN1CCN(C(c2ccccc2)c2nnnn2CCC(C)C)CC1 (stereo not drawn) | 0 | 0 | 0 | 0 | 0 | 0
CCn1c(=S)sc2nc(C)sc21 | 0 | 0 | - | - | - | -
O=C(Nc1ccc2nc(C3CC3)n(Cc3ccc(F)cc3)c(=O)c2c1)c1ccco1 | - | - | 67 | 56 | 0 | 0
COc1ccccc1NC(=O)CSc1ncn(-c2ccccc2)n1 | 0 | 0 | 0 | 75.9 | 0 | 0
N#Cc1c(SCC(=O)Nc2nccs2)nc2c(c1-c1ccco1)CCCC2 | 0 | 0 | 70 | 0 | 0 | 0
CCOC(=O)Nc1ccc([N+](=O)[O-])cc1OC | 0 | 0 | - | - | - | -
Cc1cc(C)nc(N2CCCC(C(=O)Nc3ccc4nc(C)c(C)nc4c3)C2)n1 (stereo not drawn) | 0 | 0 | 0 | 0 | 0 | 0
Cc1ccc(C)n1C1CCS(=O)(=O)C1 (stereo not drawn) | 0 | 0 | 0 | 0 | 0 | 0
COc1ccc(N=CC2=C(Nc3ccc(OC)cc3)c3c(C)nn(-c4ccccn4)c3CC2)cc1 | 0 | 0 | - | - | - | -
CCCSc1cc(N2CCOCC2)nc(-c2ccccc2Cl)n1 | 0 | 0 | 57 | 0 | 0 | 0
O=C(NCc1cccnc1)c1cc(-c2ccccc2)on1 | 0 | 0 | 0 | 0 | 0 | 0
O=C(CCCCCn1c(=O)[nH]c2ccsc2c1=O)NCc1ccc2c(c1)OCO2 | 0 | 0 | 62.6 | 0 | 0 | 0
CCCN1CCCc2cc(CN(CCCN3CCOCC3)C(=O)Nc3ccc(OCC)cc3)ccc21 | 0 | 0 | 0 | 0 | 0 | 0
Cc1ccc(NC(=O)CSc2nc3ccccc3c3nc(CCc4c(C)n[nH]c4C)nn23)cc1F | 0 | 0 | 56 | 0 | 0 | 0
SMILES | sEH act | sEH inhibitor | CYP2C9 inh | CYP2C19 inhib | CYP2C9 act | CYP2C19 act
CC(C)OC(=O)CN1CCN(C2c3ccccc3-c3ccccc32)CC1 | 0 | 0 | 0 | 0 | 0 | 0
COC(=O)c1cc(NC(=O)Cc2ccc(OC)cc2)cc(C(=O)OC)c1 | 0 | 0 | 84 | 0 | 0 | 0
NC(=O)c1oc2ccccc2c1NC(=O)c1ccco1 | - | - | 0 | 0 | 3.7 | 0
COc1cccc(-n2nc(-c3ccnn3-c3ccc(F)cc3)c(=O)n(C)c2=O)c1 | 0 | 0 | 80.1 | 66.6 | 0 | 0
COc1ccc(OC)c(S(=O)(=O)N2CCC(C(=O)N3CCN(Cc4ccccc4)CC3)CC2)c1 | 0 | 0 | 55 | 0 | 0 | 0
O=Nc1ccc(NOC(=O)c2ccc(Br)cc2)cc1 | 0 | 0 | 0 | 0 | 0 | 0
COc1ccc(CCNC(=O)CN(c2ccccc2OC)S(C)(=O)=O)cc1 | 0 | 0 | 96.6 | 92.9 | 0 | 0
Cc1ccc(C)c(N2CCN(S(=O)(=O)c3ccc4[nH]c(=O)c(=O)[nH]c4c3)CC2)c1 | 0 | 0 | 66 | 0 | 0 | 0
Cc1onc(-c2c(F)cccc2Cl)c1C(=O)N1CCc2ccccc2C1 | 0 | 0 | 68 | 96 | 0 | 0
O=C(CSc1ncn(-c2ccccc2)n1)Nc1ccc(Br)cn1 | 0 | 0 | 58 | 75 | 0 | 0
CC(C(=O)Nc1ccccc1)c1ccc(-c2ccccc2)c(F)c1 (stereo not drawn) | 0 | 0 | 0 | 0 | 0 | 0
CC(C)C(=O)NC(=S)Nc1ccc(S(=O)(=O)NC(C)(C)C)cc1 | 0 | 0 | 50.0 | 0 | 0 | 0
CC(=O)Nc1ccc(SCC(=O)c2cc(C)n(C)c2C)cc1 | 0 | 0 | 0 | 79.1 | 0 | 0

Source: PubChem BioAssay (several laboratories)
